In the library only some 12% were active in any assay of this set; here they are far more common.
LASV entry inh – inhibitors of Lassa virus binding or cell entry. actives 1.2% (n = 300,000). Lassa virus pseudotype entry inhibition, cell reporter. Potency, µM (titrated, usually from 37.9 µM), for inactives: at the highest dose activity change, negative = inhibition, most hits filed as inhibitors; calls by dose curve; tested in HEK293 cells; note: potency is the fitted concentration of half-maximal effect; % is set by controls: 0 for no effect and ±100 for the full control effect; nearly all actives have a fitted effect of over 50% in size
MARV entry inh – inhibitors of Marburg virus binding or cell entry. actives 1.8% (n = 300,000). Potency, µM (highest dose often 37.8 µM), inactives show at the top dose activity change, negative = inhibition, hits mostly inhibitors. Marburg virus pseudotyped entry inhibition, cell reporter; calls by dose curve; tested in HEK293 cells; note: potency is the fitted concentration of half-maximal effect; % is set by controls: 0 for no effect and ±100 for the full control effect
CHX counter – counter-screen for Shiga toxin inhibitors: cycloheximide protein synthesis inhibition | AID 2314 | actives 12% (n = 300,000) | max response, % | cell reporter, cycloheximide protein synthesis inhibition counterscreen; in the data active = max response mostly above about 13%, no sharp cut-off; inactive = mostly below about 14%; note: read at 38.3 µM for the half of the compounds with a filed dose; 0% is about no effect
Shiga inhibitor – inhibitors of Shiga toxin in Vero cells; Vero cells, Shiga toxin protein synthesis inhibition reporter; inhibition, % at 38.7 µM; actives 9.2% (n = 290,000); in the data active = inhibition mostly above about 28%, no sharp cut-off; inactive = mostly below about 43%; note: 0% is about no effect
Active calls of the source: *; u = inconclusive; x = not tested or not shown; ! = not confirmed by another sample; [ ] = another dose, or the depositor's remark.

SMILES | LASV entry inh | MARV entry inh | CHX counter | Shiga inhibitor
COc1ccc(S(=O)(=O)N2CCCC2=O)cc1N(C)S(C)(=O)=O | x | x | 0 | -3
Cc1cccc(-c2cc(C(=O)N/N=C/c3cccnc3)c3ccccc3n2)c1 | -9%[46.1 µM] | u | x | x
OCCCNc1ncnc2c1cnn2-c1ccc(Cl)cc1 | x | x | 52* | 75*
COC(=O)CC=C[C@@H](C)[C@H](OC)c1ccccc1Br | u | 0.6µM*! | x | x
c1ccc(-n2c(-c3cccs3)nc3nc4ccccc4nc32)cc1 | u | 0% | -4 | -6
C1CC(CN2CCOCC2)CN(Cc2nc(CC3CC3)no2)C1 (centres undefined) | 6%[46.1 µM] | 9%[46.1 µM] | -3 | 10
COc1ccc(NC(=S)NC(=O)/C=C/c2ccco2)c(OC)c1 | -5%[46.1 µM] | u | -2 | x
O=C(CSCc1cccc(Br)c1)N=Nc1c(O)[nH]c2ccccc12 | u | -6% | 1 | -10
CC(CNC(=O)Cn1ncc2c3ccccc3n(Cc3cccc(Cl)c3)c2c1=O)c1ccccc1 (centres undefined) | 1%[46.1 µM] | -32%[46.1 µM] | x | x
CN1C(=O)c2ccccc2Sc2ccc(NC(=O)N3CCN(c4cccc(Cl)c4)CC3)cc21 | u | 11µM* | x | x
O=C1CN(C(=O)CNCc2cccc(Cl)c2)c2ccccc2N1 | x | x | -1 | -7
CC(C)n1cc(C(=O)N2CCCC(Nc3ccc(F)c(F)c3)C2)cn1 (centres undefined) | x | x | 27* | 14
COc1cccc2sc(Nc3nnc(-c4ccc(F)cc4)o3)nc12 | x | x | 19* | 39
FC(F)Oc1ccc(/C=N/n2c(Cc3ccc(Br)cc3)n[nH]c2=S)cc1 | 5µM* | -2%[46.1 µM] | 8 | 2
COc1cccc(NC(=O)CN(C)S(=O)(=O)c2cccs2)c1 | 19%[46.1 µM] | 2%[46.1 µM] | x | x
O=C(CSc1nc2c([nH]c3ccccc32)c(=O)n1-c1ccc(Cl)cc1)NCc1ccccc1 | -6%[46.1 µM] | x | x | x
O=C(NCC(O)COc1ccc([N+](=O)[O-])cc1)Nc1ccccc1 (centres undefined) | 18% | 5%[14.2 µM] | 30* | 34*
Cc1cccc(NC(=O)c2c(C)nc3ccccn23)c1 | u | u | 29* | 80*
Cc1ccc(COc2ccc(CNCCCN3CCCCCC3=O)cc2)cc1 | u | u | 26* | 70*
CCOc1ccc2nc(NC(=O)CCC(=O)c3cccs3)sc2c1 | u | 4% | 30* | 87*
Cc1ccc(F)cc1NC(=O)CCOc1ccccc1 | u | -22%[46.1 µM] | 2 | 4
CC1CCCN(c2nc(N(C)c3ccccc3)nc(N)c2[N+](=O)[O-])C1 (centres undefined) | -21% | u | 20* | 36
Cn1cnnc1Sc1cc(N2CCN(S(=O)(=O)c3ccc4ccccc4c3)CC2)ccc1[N+](=O)[O-] | -4% | -3% | 11* | 26
Cc1cc(C(=O)Nc2ccc(Cl)cc2)n(-c2ccccc2)n1 | -11%[46.1 µM] | -1%[46.1 µM] | 19* | 31
CC(=O)Nc1cccc(NC(=O)C2C3C=CC(C3)C2C(=O)O)c1 (centres undefined) | x | x | -1 | 30
SMILES | LASV entry inh | MARV entry inh | CHX counter | Shiga inhibitor
Cc1ccc(N2C(=O)C(CC(=O)Nc3cccc(F)c3)N(CCc3ccccc3F)C2=O)cc1 (centres undefined) | -12%[46.1 µM] | u | x | x
CNc1ccc(/C=C/C(=O)c2ccc(C)cc2)cc1[N+](=O)[O-] | -16% | u | 0 | 11
C/C=C/C(=O)[C@@H](C)[C@@H](/C=C/C[Si](C)(C)C)c1ccccc1 | x | x | 8 | 12
O=C(c1ccc(COc2ccc(F)cc2)o1)n1cccn1 | 14% | 17% | -1 | 25
S=C(NCc1ccccn1)Nc1ccc(Cl)cc1Cl | 12% | 13% | 45* | 43
COC(=O)c1cc2sc(C)cc2n1Cc1nc(-c2cccc(Br)c2)oc1C | x | -9%[46.1 µM] | x | x
CC(=O)Nc1ccc(-c2csc(N/N=C\c3ccncc3)n2)cc1 | -30% | u | 11 | 38
CN(C)S(=O)(=O)Oc1cccc(C(=O)Nc2ccc([N+](=O)[O-])cc2)c1 | u | u | 50* | 79*
C=CCC(CC)C(=O)NC(=O)N1CCCc2ccccc21 (centres undefined) | 8%[46.1 µM] | u | 7 | 30*
Cc1c(C(=O)OCC(=O)Nc2ccc(C(=O)N(C)C)cc2)oc2ccccc12 | u | -3%[46.1 µM] | 2 | -5
Cc1nn2c(C)c(C(=O)N3CCN(c4ccc(Cl)cc4)CC3)cnc2c1-c1ccc(F)cc1 | 11%[46.1 µM] | x | x | x
COc1ccc(-n2nc([N+](=O)[O-])c(=NCc3cccnc3)n2O)cc1 | u | u | 65* | 26
N#Cc1ccc(C(=O)NC2CCCCCCC2)cc1 | u | u | 22* | 83*
O=C(O)c1ccc2nc(-c3cc4cccc(O)c4oc3=O)[nH]c2c1 | -17%[46.1 µM] | x | x | x
COc1ccc(NC(=O)c2cc(-c3ccncc3)nc3ccccc23)c(OC)c1 | u | 5.6µM* | x | x
O=C(CCC1COc2ccccc2O1)Nc1ccc(Cl)cn1 (centres undefined) | 3% | -17% | 14* | 31*
